Screens as filed in PubChem.
RGS8-Gao reg – RGS8-Galphao binding modulators, primary screen, biochemical, multiplexed bead flow cytometry; Guanine nucleotide-binding protein G(o) subunit alpha (Homo sapiens), P09471; actives lie on both sides; response (percent of control binding), % at 10 µM; actives 0.34% (n = 220,000); AID 1423, 2008; in the data active = response below about 60% or above about 140%; inactive = in between;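 note: Galphao activated as the GDP aluminium fluoride complex binding bead-coupled RGS8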
Target sequence (P09471 whole entry, looked up): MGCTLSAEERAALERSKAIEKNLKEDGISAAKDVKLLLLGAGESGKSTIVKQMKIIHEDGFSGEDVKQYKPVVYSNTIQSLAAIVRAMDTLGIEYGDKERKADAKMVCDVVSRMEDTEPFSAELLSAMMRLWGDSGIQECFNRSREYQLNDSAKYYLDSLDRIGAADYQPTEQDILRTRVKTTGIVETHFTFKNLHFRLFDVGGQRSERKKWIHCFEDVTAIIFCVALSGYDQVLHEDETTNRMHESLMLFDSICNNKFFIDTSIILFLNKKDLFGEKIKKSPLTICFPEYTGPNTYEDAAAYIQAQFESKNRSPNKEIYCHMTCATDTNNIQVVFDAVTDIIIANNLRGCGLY
RGS4-Gao reg – modulators of RGS4 binding to Galphao, primary screen, biochemical, multiplexed bead flow cytometry; Guanine nucleotide-binding protein G(o) subunit alpha (Homo sapiens), P09471; binding response (% of control), % at 10 µM; actives lie on both sides; actives 0.33% (n = 220,000); in the data active = binding response below about 49% or above about 150%; inactive = in between;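 note: fluorescent Galphao activated with aluminum fluoride binding bead-coupled RGS4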
RGS7-Gao reg – RGS7-Galphao binding modulators, primary screen, biochemical, multiplexed bead flow cytometry; Guanine nucleotide-binding protein G(o) subunit alpha (Homo sapiens), P09471; actives lie on both sides; binding response (% of control), % at 10 µM; actives 0.35% (n = 220,000); AID 1439, 2008; in the data active = binding response below about 49% or above about 150%; inconclusive = no clear call, values can overlap the other calls; inactive = in between;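 note: fluorescent Galphao held in activated GDP-AlF4 state binding bead-coupled RGS7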
GSH fluor – compound fluorescence on glutathione beads, profiling panel, artefact control, biophysical, 488/530 nm, flow cytometry; GSH beads flow cytometry, compound fluorescence 488/530 nm; hits give high values; fluorescence (KMESF) at 10 µM; actives 0.25% (n = 190,000); AID 1776, 2009; in the data active = fluorescence above about 89;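 note: glutathione beads carrying GST-tagged Bcl family fusion proteins plus one bare bead set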
RGS16-Gao – modulators of RGS16 binding to Galphao, primary screen, biochemical, human proteins, multiplexed bead flow cytometry; bead-based flow cytometry RGS16-Galphao binding, fluorescence; actives lie on both sides; actives 0.38% (n = 220,000); binding response (% of control), % at 10 µM; AID 1441, 2008;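 note: Galphao activated by GDP with aluminum fluoride before binding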
Target sequence (O15492 whole entry, looked up): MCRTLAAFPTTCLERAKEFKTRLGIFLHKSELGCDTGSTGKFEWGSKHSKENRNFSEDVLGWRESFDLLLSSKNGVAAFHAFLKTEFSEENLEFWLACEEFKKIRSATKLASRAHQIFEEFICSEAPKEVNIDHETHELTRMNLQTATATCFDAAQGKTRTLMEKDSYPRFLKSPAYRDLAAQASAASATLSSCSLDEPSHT
Target sequence (P09471 whole entry, looked up): as the sequence (P09471 whole entry, looked up) above
Avidin bead fluor – green autofluorescence of compounds with avidin beads – biophysical, 488/530 nm, flow cytometry, artefact control, profiling panel. actives 0.38% (n = 220,000). fluorescence (KMESF) at 10 µM. compound fluorescence 488/530 nm; hits give high values. AID 1775, 2009; in the data active = fluorescence above about 47
RGS4-Gao HTS – modulators of RGS–Galpha-o binding, primary screen, biochemical, multiplexed beads, flow cytometry, RGS4/7/8/16/19; shares compounds with RGS16-Gao; multiplexed bead flow cytometry; RGS4–Galpha-o binding response, % at 10 µM; actives 99% (n = 1,600);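 note: fluorescently labeled Galpha-o bound to GDP with aluminium fluoride binding biotinylated RGS beads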
Avidin counter – disruption of biotin probe capture by avidin, counter-screen for RGS protein interaction modulators, biochemical, flow cytometry, bead-based | shares compounds with RGS16-Gao | streptavidin beads, fluorescein-biotin binding | inhibition, % at 10 µM | 1,700 tested, under 10 active;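 active = inhibition above 50%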;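 note: median green fluorescence of gated singlet beads compared with DMSO control wells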
RGS8-Gao confirm – RGS8-Galphao binding modulators, confirmation, biochemical, multiplexed bead flow cytometry, single concentration; actives 3% (n = 1,700); shares compounds with RGS16-Gao; bead-based flow cytometry RGS8-Galphao binding, fluorescence; actives lie on both sides; AID 1836, 2009; binding response (% of control), % at 10 µM; in the data active = binding response below about 72% or above about 130%; inactive = in between;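 note: Galphao activated as GDP AlF4 complex before binding bead RGS8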
RGS7-Gao confirm – RGS7-Galphao binding modulators, confirmation, biochemical, multiplexed bead flow cytometry, single concentration; bead-based flow cytometry RGS7-Galphao binding; actives lie on both sides; response (percent of control binding), % at 10 µM; actives 7.8% (n = 1,700); shares compounds with RGS16-Gao; in the data active = response below about 75% or above about 130%; inactive = in between;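 note: fluorescent Galphao activated with GDP and aluminum fluoride binding bead-coupled RGS7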
RGS16-Gao single – modulators of RGS16-Galphao protein binding, confirmation, biochemical, single concentration, multiplexed bead flow cytometry; bead-based flow cytometry; actives lie on both sides; actives 4% (n = 1,700); AID 1838, 2009; shares compounds with RGS16-Gao; response (% of control binding), % at 10 µM; in the data active = response below about 74% or above about 130%; inactive = in between;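 note: Galphao activated as the GDP aluminium fluoride complex binding bead-coupled RGS16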
RGS4-Gao single – modulators of RGS4-Galphao protein binding, confirmation, biochemical, single concentration, multiplexed bead flow cytometry | shares compounds with RGS16-Gao | actives lie on both sides | AID 1840, 2009 | binding response (% of control), % at 10 µM | actives 4% (n = 1,700); in the data active = binding response below about 74% or above about 130%; inactive = in between
RGS19-Gao single – regulators of RGS19-Galphao binding, confirmation, biochemical, single point, multiplexed bead flow cytometry. shares compounds with RGS16-Gao. bead-based flow cytometry RGS19-Galphao binding; actives lie on both sides. response (percent of control binding), % at 10 µM. actives 5% (n = 1,700). AID 1841, 2009; in the data active = response below about 50% or above about 160%; inactive = in between
Large screens that a line does not name were inactive (follow-up assays come after a bar, where shown); [ ] = another dose, or the depositor's remark. Compounds with a hit are over-represented: about 1.2% of the library has one in this group of screens. Unless noted, the rule behind the calls is not given here.

COc1ccc(C[C@H]2CN3C(=NC[C@@H]3C(C)C)N2CCNC(=O)CCC2CCCCC2)cc1	RGS8-Gao reg 19.6, RGS4-Gao reg 26.9, RGS7-Gao reg 10.0, RGS16-Gao 13.7 | Avidin counter inactive | RGS8-Gao confirm inactive | RGS7-Gao confirm 135.8[activator] | RGS16-Gao single inactive | RGS4-Gao single 126.0[activator] | RGS19-Gao single inactive
CC(=O)N1CC=C2C(C#N)=C(N)C(C#N)(C#N)C(CCc3ccccc3)C2C1 (stereo not drawn)	none (no result: RGS8-Gao reg, RGS4-Gao reg, RGS7-Gao reg, RGS16-Gao, Avidin bead fluor) | Avidin counter inactive | RGS8-Gao confirm inactive | RGS7-Gao confirm inactive | RGS16-Gao single inactive | RGS4-Gao single inactive | RGS19-Gao single inactive
CN(C)CCCNC(=O)c1ccc(/C=N/O)nc1	RGS8-Gao reg 12.2, RGS4-Gao reg 6.1, RGS7-Gao reg -11.2, RGS16-Gao 9.7 | Avidin counter inactive | RGS8-Gao confirm inactive | RGS7-Gao confirm inactive | RGS16-Gao single inactive | RGS4-Gao single inactive | RGS19-Gao single inactive
Cc1ccc(-n2nnnc2C(=Cc2ccc(N(C)C)cc2)c2nnnn2-c2ccc(C)cc2)cc1	RGS8-Gao reg 13.9, RGS4-Gao reg 22.7, RGS7-Gao reg 18.3, RGS16-Gao 10.6 (no result: Avidin bead fluor) | Avidin counter inactive | RGS8-Gao confirm inactive | RGS7-Gao confirm inactive | RGS16-Gao single inactive | RGS4-Gao single inactive | RGS19-Gao single inactive
O=C(c1cc2n(n1)C(C(F)(F)F)CC(c1ccco1)N2)N1CCN(c2ccccn2)CC1 (stereo not drawn)	none (no result: RGS8-Gao reg, RGS4-Gao reg, RGS7-Gao reg, RGS16-Gao, Avidin bead fluor) | Avidin counter inactive | RGS8-Gao confirm inactive | RGS7-Gao confirm inactive | RGS16-Gao single inactive | RGS4-Gao single inactive | RGS19-Gao single inactive
CC[n+]1c(/C=C/Nc2ccccc2)sc2ccccc21	none
C[N+](C)(CC#Cc1ccccc1)CC(=O)c1ccc(Cl)cc1	RGS16-Gao 23 | RGS4-Gao HTS 114 | Avidin counter inactive | RGS8-Gao confirm inactive | RGS7-Gao confirm inactive | RGS16-Gao single inactive | RGS4-Gao single inactive | RGS19-Gao single inactive
CCCCNC(=O)C(=O)N/N=C/c1ccc(OCC(=O)Nc2cccc(OC)c2)c(OC)c1	none
CC(=O)OC(C)CS(=O)(=O)c1ccccc1 (stereo not drawn)	RGS8-Gao reg 29, RGS4-Gao reg 35, RGS7-Gao reg 30, RGS16-Gao 21 | Avidin counter inactive | RGS8-Gao confirm inactive | RGS7-Gao confirm inactive | RGS16-Gao single inactive | RGS4-Gao single inactive | RGS19-Gao single inactive
CCOC(=O)Cc1csc(NC(=S)NC(=O)c2cc(OC)c(OC)c(OC)c2)n1	RGS7-Gao reg inconclusive (no result: GSH fluor)
COc1ccc2oc3cc(C)[n+]([O-])c(-c4ccc(Cl)cc4)c3c2c1	RGS4-Gao reg 41 | Avidin counter inactive | RGS8-Gao confirm inactive | RGS7-Gao confirm inactive | RGS16-Gao single inactive | RGS4-Gao single inactive | RGS19-Gao single inactive
CCN(CC)NC(=S)Nc1ccccc1	none
O=C1COc2ccc(C(=O)COC(=O)c3ccc4ccccc4n3)cc2N1	none
Cc1coc(=N)n1CC(=O)c1ccc(Cl)cc1	none
CCc1cc2c(=O)[nH]c(Cc3ccc(OC)cc3)nc2s1	RGS16-Gao 16 | RGS4-Gao HTS 89 | Avidin counter inactive | RGS8-Gao confirm inactive | RGS7-Gao confirm inactive | RGS16-Gao single inactive | RGS4-Gao single inactive | RGS19-Gao single inactive
COc1cccc(/C=N/N=C(\N)c2nonc2N)c1O	RGS7-Gao reg inconclusive
CCCCN(C)C1=CC2=CC(=C(C#N)C#N)CCC2CC1 (stereo not drawn)	RGS7-Gao reg 164[activator], Avidin bead fluor 68 | RGS4-Gao HTS 147 | Avidin counter inactive | RGS8-Gao confirm inactive | RGS7-Gao confirm 206[activator] | RGS16-Gao single 157[activator] | RGS4-Gao single 154[activator] | RGS19-Gao single 293[activator]
COc1ccccc1/C=c1\sc2nc(-c3ccco3)nn2c1=O	none (no result: RGS8-Gao reg, RGS4-Gao reg, RGS7-Gao reg, RGS16-Gao, Avidin bead fluor) | Avidin counter inactive | RGS8-Gao confirm inactive | RGS7-Gao confirm inactive | RGS16-Gao single inactive | RGS4-Gao single inactive | RGS19-Gao single inactive
CCN(CC)C(=O)c1ccc(S(=O)(=O)NCc2cccnc2)cc1	none (no result: RGS8-Gao reg, RGS4-Gao reg, RGS7-Gao reg, RGS16-Gao, Avidin bead fluor) | Avidin counter inactive | RGS8-Gao confirm inactive | RGS7-Gao confirm inactive | RGS16-Gao single inactive | RGS4-Gao single inactive | RGS19-Gao single inactive
O=S(=O)(NCc1ccccc1)c1ccc2c(c1)OCCO2	none (no result: RGS8-Gao reg, RGS4-Gao reg, RGS7-Gao reg, RGS16-Gao, Avidin bead fluor) | Avidin counter inactive | RGS8-Gao confirm inactive | RGS7-Gao confirm inactive | RGS16-Gao single inactive | RGS4-Gao single inactive | RGS19-Gao single inactive
CN(C)CCNC(=S)Nc1ccc(F)c(F)c1F	none
CC(C)CCOc1cccc(OCC(=O)O)c1	RGS4-Gao reg 422[activator], RGS7-Gao reg 375[activator], RGS16-Gao 352[activator], Avidin bead fluor 84 | Avidin counter inactive | RGS8-Gao confirm inactive | RGS7-Gao confirm 72 | RGS16-Gao single inactive | RGS4-Gao single inactive | RGS19-Gao single inactive
COc1cc(NC(=S)N2CCc3ccccc3C2)cc(OC)c1	none
CC1CCN(CCCNC(=O)c2cc3c(Cl)nc4ccccc4c3s2)CC1	none
CCN(CC)CCN1C(=O)C(=O)/C(=C(/O)c2c(C)[nH]c(C(=O)OC)c2C)C1c1ccccc1OC (stereo not drawn)	RGS8-Gao reg 145[activator], RGS4-Gao reg 176[activator], RGS7-Gao reg 159[activator] | Avidin counter inactive | RGS8-Gao confirm inactive | RGS7-Gao confirm inactive | RGS16-Gao single inactive | RGS4-Gao single inactive | RGS19-Gao single inactive
